Several values for one entry are separate records, joined by “and”; a condition that tells them apart may be missing. Equal entries are not always repeated. Records with an inconclusive call do not appear. A call without a number means that no potency is given here. More than one record can exist for a structure, and the calls need not agree. Activity calls are given as the source filed them. Calls come from the whole dose curve; as a rule, active = well fitted curve in the direction sought with a large enough effect; inconclusive = small, poorly fitted or top-dose-only effect, or another doubt; inactive = no such curve, though single readings can be large; an effect the other way counts as inactive or inconclusive.
Columns and labels:
[1] = P-glycoprotein substrates identified in KB-8-5-11 adenocarcinoma cell line, qHTS therapeutic library screen (AID 1346987); note: nearly all actives have a fitted effect of over 65% in size
In short: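 In this qHTS, P-gp-rich KB-8-5-11 cells received library compounds across a concentration range. Viability was quantified by luminescence after 72 h at 37 degree C.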

[2] = NS1 protein of Zika virus - qHTS assay to identify small molecule inhibitors in human HEK 293 cells (AID 1347053); note: nearly all actives have a fitted effect of over 55% in size
In short: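 Read-out is a two-antibody TR-FRET for ZIKV NS1, normalized between uninfected cells and infected cells. Compound added 1 h before MR766 infection at MOI 0.5; human HEK 293 cells incubated 24 h, 37 C.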

[3] = qHTS of pediatric cancer cell lines to identify multiple opportunities for drug repurposing: Primary screen for TC32 cells (AID 1347089); note: nearly all actives have a fitted effect of over 60% in size
In short: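 Luminescent CellTiter-Glo read-out of metabolically active TC32 cells after 48 h compound exposure. Primary: MIPE 11-point, 0.78 nM–46 µM; NPC 8-point, 0.59 nM–46 µM. Confirmatory: 11-point dilutions.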

[4] = qHTS of pediatric cancer cell lines to identify multiple opportunities for drug repurposing: Primary screen for DAOY cells (AID 1347090); note: nearly all actives have a fitted effect of over 55% in size
In short: (§1)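 Cell viability, CellTiter-Glo luminescence; 500-1,000 cells/well, 8- or 11-point titration, 48 h compound exposure at 37 degrees C, 5% CO2. Controls: DMSO neutral, bortezomib 2.3 µM final as positive.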

[5] = qHTS of pediatric cancer cell lines to identify multiple opportunities for drug repurposing: Primary screen for SJ-GBM2 cells (AID 1347091)
In short: as §1

[6] = qHTS of pediatric cancer cell lines to identify multiple opportunities for drug repurposing: Primary screen for SK-N-MC cells (AID 1347093)
In short: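 Metabolically active cells were quantified by ATP-dependent luminescence (CellTiter-Glo, 15 min at room temperature) following 48 h treatment. Cells had been plated at 500-1,000 per well and settled for 5 h beforehand.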

[7] = qHTS of pediatric cancer cell lines to identify multiple opportunities for drug repurposing: Primary screen for BT-37 cells (AID 1347094)
In short: (§2)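 Following a 5-hour attachment period, cells at 500-1,000/well received compounds and were cultured for 48 hours. CellTiter-Glo was added and luminescence read to estimate viable, metabolically active cells.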

[8] = qHTS of pediatric cancer cell lines to identify multiple opportunities for drug repurposing: Primary screen for U-2 OS cells (AID 1347096); note: nearly all actives have a fitted effect of over 50% in size
In short: (§3)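 Cells (500-1,000/well) rested 5 h, then received compounds for 48 h; metabolically active cells were measured by CellTiter-Glo luminescence. Final concentrations spanned up to 46 µM (MIPE, 11-point) or 0.59 nM-46 µM (NPC, 8-point) in primary screens, 11-point in follow-ups.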

[9] = qHTS of pediatric cancer cell lines to identify multiple opportunities for drug repurposing: Primary screen for Saos-2 cells (AID 1347097); note: nearly all actives have a fitted effect of over 40% in size
In short: as §2

[10] = qHTS of pediatric cancer cell lines to identify multiple opportunities for drug repurposing: Primary screen for SK-N-SH cells (AID 1347098); note: nearly all actives have a fitted effect of over 65% in size
In short: as §3

[11] = qHTS of pediatric cancer cell lines to identify multiple opportunities for drug repurposing: Primary screen for NB-EBc1 cells (AID 1347095)
In short: as §2

[12] = qHTS of pediatric cancer cell lines to identify multiple opportunities for drug repurposing: Primary screen for A673 cells (AID 1347092); note: nearly all actives have a fitted effect of over 45% in size
In short: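 A673 cells (500-1,000 cells/well in growth media) were pre-incubated 5 h at 37 degrees C, then exposed to compounds for 48 h. Viability was read as CellTiter-Glo luminescence; concentration-response curves came directly from the primary screen.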
Potency is the fitted concentration of half-maximal effect.

Cn1nnc2c(C(N)=O)ncn2c1=O
Potency [1]: inactive | Potency [2]: inactive | Potency [3]: inactive | Potency [4]: inactive | Potency [5]: inactive | Potency [6]: inactive | Potency [7]: inactive | Potency [8]: inactive | Potency [9]: inactive | Potency [10]: inactive

COC(=O)Nc1nc2ccc(S(=O)c3ccccc3)cc2[nH]1 (configuration not stated)
Potency [1]: 10.5 µM (active) | Potency [2]: inactive | Potency [3]: 1.18 µM (active) | Potency [4]: 841 nM (active) and 14.8 µM (active) | Potency [5]: 596 nM (active) and 14.8 µM (active) | Potency [6]: 376 nM (active) and 8.33 µM (active) | Potency [7]: 1.55 µM (active) | Potency [11]: 473 nM (active) and 8.33 µM (active) | Potency [9]: 8.33 µM (active) | Potency [10]: 1.54 µM (active) and 19.2 µM (active)

OC(Cn1cncn1)(Cn1cncn1)c1ccc(F)cc1F
Potency [1]: inactive | Potency [2]: inactive | Potency [3]: inactive | Potency [4]: inactive | Potency [5]: inactive | Potency [6]: inactive | Potency [7]: inactive | Potency [11]: inactive | Potency [8]: inactive | Potency [9]: inactive | Potency [10]: inactive

CCCN[C@H]1CCc2nc(N)sc2C1
Potency [1]: inactive | Potency [2]: inactive | Potency [3]: inactive | Potency [4]: inactive | Potency [5]: inactive | Potency [12]: inactive | Potency [7]: inactive | Potency [11]: inactive | Potency [8]: inactive | Potency [9]: inactive | Potency [10]: inactive

CO[C@@H]1[C@@H](OC(N)=O)[C@@H](O)[C@H](Oc2ccc3c(O)c(NC(=O)c4ccc(O)c(CC=C(C)C)c4)c(=O)oc3c2C)OC1(C)C
Potency [1]: inactive | Potency [2]: inactive | Potency [3]: inactive | Potency [4]: inactive | Potency [5]: inactive | Potency [12]: inactive | Potency [6]: inactive | Potency [7]: inactive | Potency [8]: inactive | Potency [9]: inactive | Potency [10]: inactive

CN(C)CCc1c[nH]c2ccc(C[C@H]3COC(=O)N3)cc12
Potency [1]: inactive | Potency [2]: inactive | Potency [3]: inactive | Potency [4]: inactive | Potency [12]: inactive | Potency [6]: inactive | Potency [7]: inactive | Potency [11]: inactive | Potency [8]: inactive | Potency [9]: inactive | Potency [10]: inactive

CC1(C)[C@H](C(=O)O)N2C(=O)C[C@H]2S1(=O)=O
Potency [1]: inactive | Potency [2]: inactive | Potency [3]: inactive | Potency [4]: inactive | Potency [5]: inactive | Potency [12]: inactive | Potency [7]: inactive | Potency [11]: inactive | Potency [8]: inactive | Potency [9]: inactive | Potency [10]: inactive

COc1cccc(N(C)C(=S)Oc2ccc3c(c2)CCCC3)n1
Potency [1]: inactive | Potency [2]: inactive and 18.7 µM (active) | Potency [3]: inactive | Potency [4]: inactive | Potency [5]: inactive | Potency [12]: inactive | Potency [7]: inactive | Potency [11]: inactive | Potency [8]: inactive | Potency [9]: inactive | Potency [10]: inactive

O=C(O)c1cc(=O)[nH]c(=O)[nH]1
Potency [1]: inactive | Potency [2]: inactive | Potency [3]: inactive | Potency [4]: inactive | Potency [12]: inactive | Potency [6]: inactive | Potency [7]: inactive | Potency [11]: inactive | Potency [8]: inactive | Potency [9]: inactive

C[C@@H]1C[C@H]2[C@@H]3CCC4=CC(=O)C=C[C@]4(C)[C@@]3(Cl)[C@@H](O)C[C@]2(C)[C@@]1(OC(=O)c1ccco1)C(=O)CCl
Potency [1]: inactive | Potency [2]: inactive | Potency [3]: inactive | Potency [4]: 18.7 µM (active) | Potency [5]: 9350 nM (active) | Potency [6]: 2.96 µM (active) | Potency [7]: 21.7 µM (active) | Potency [11]: 11.8 µM (active) | Potency [8]: 14.8 µM (active) | Potency [9]: 14.8 µM (active) | Potency [10]: 19.2 µM (active)

CN1CCN(c2c(F)cc3c(=O)c(C(=O)O)cn(CCF)c3c2F)CC1
Potency [1]: inactive | Potency [2]: inactive | Potency [3]: inactive | Potency [4]: inactive | Potency [5]: inactive | Potency [6]: inactive | Potency [7]: inactive | Potency [11]: inactive | Potency [8]: inactive | Potency [9]: inactive | Potency [10]: inactive

CC[C@H](C)C(=O)O[C@H]1C[C@@H](C)C=C2C=C[C@H](C)[C@H](CC[C@@H]3C[C@@H](O)CC(=O)O3)[C@H]21
Potency [1]: 18.7 µM (active) | Potency [2]: inactive | Potency [3]: inactive | Potency [4]: 8.41 µM (active) and 9.35 µM (active) | Potency [5]: 9.44 µM (active) and 13.2 µM (active) | Potency [6]: inactive | Potency [8]: inactive | Potency [9]: 5.9 µM (active) | Potency [10]: 4.86 µM (active) and 19.2 µM (active)

CO[C@@]12[C@H](COC(N)=O)C3=C(C(=O)C(C)=C(N)C3=O)N1C[C@@H]1N[C@@H]12
Potency [1]: inactive and 16.6 µM (active) | Potency [2]: inactive | Potency [3]: inactive | Potency [4]: 9.35 µM (active) | Potency [12]: 1.33 µM (active) and 1.18 µM (active) | Potency [6]: 266 nM (active) and 743 nM (active) | Potency [7]: 347 nM (active) and 1.72 µM (active) | Potency [11]: 335 nM (active) and 9.35 µM (active) | Potency [8]: inactive | Potency [9]: inactive | Potency [10]: 1.72 µM (active) and 8.57 µM (active)

CCn1cc(C(=O)O)c(=O)c2cc(F)c(N3CCN(C)CC3)cc21
Potency [1]: inactive | Potency [2]: inactive | Potency [3]: inactive | Potency [4]: inactive | Potency [12]: inactive | Potency [6]: inactive | Potency [7]: inactive | Potency [11]: inactive | Potency [8]: inactive | Potency [9]: inactive | Potency [10]: inactive

Nc1nc(=S)c2[nH]cnc2[nH]1
Potency [1]: 5.8 µM (active) and 1.18 µM (active) | Potency [2]: inactive | Potency [3]: 3.33 µM (active) | Potency [4]: 2.11 µM (active) and 1.87 µM (active) | Potency [5]: 935 nM (active) | Potency [6]: 2.99 µM (active) and 1.66 µM (active) | Potency [7]: 2.46 µM (active) and 1.93 µM (active) | Potency [11]: 0.743 µM (active) | Potency [8]: 1.68 µM (active) and 2.35 µM (active) | Potency [9]: 7.5 µM (active) and 4.69 µM (active) | Potency [10]: 6.87 µM (active) and 5.41 µM (active)

C[C@@H](CN1CC(=O)NC(=O)C1)N1CC(=O)NC(=O)C1
Potency [1]: inactive and 18.7 µM (active) | Potency [2]: inactive | Potency [3]: inactive | Potency [4]: inactive | Potency [5]: inactive | Potency [6]: 23.7 µM (active) and 7.43 µM (active) | Potency [7]: 6.85 µM (active) | Potency [11]: 3.72 µM (active) | Potency [8]: inactive | Potency [9]: inactive | Potency [10]: inactive

COC(=O)Nc1nc2ccc(Sc3ccccc3)cc2[nH]1
Potency [1]: 495 nM (active) and 1.18 µM (active) | Potency [2]: inactive | Potency [3]: 1.33 µM (active) and 2.62 µM (active) | Potency [4]: 1.06 µM (active) | Potency [5]: 833 nM (active) | Potency [6]: 841 nM (active) and 590 nM (active) | Potency [7]: 1.74 µM (active) and 3.06 µM (active) | Potency [11]: 0.469 µM (active) | Potency [8]: 13.3 µM (active) | Potency [9]: 841 nM (active) and 2.35 µM (active) | Potency [10]: inactive

CCOC(=O)c1ccc(C#Cc2ccc3c(c2)C(C)(C)CCS3)nc1
Potency [1]: inactive | Potency [2]: inactive | Potency [3]: inactive | Potency [4]: inactive | Potency [5]: inactive | Potency [6]: 18.7 µM (active) | Potency [7]: inactive | Potency [11]: inactive | Potency [8]: inactive | Potency [10]: inactive

CCOc1cc(N)c(Cl)cc1C(=O)NCC1CN(Cc2ccc(F)cc2)CCO1 (configuration not stated)
Potency [1]: inactive | Potency [2]: inactive | Potency [3]: inactive | Potency [4]: inactive | Potency [5]: inactive | Potency [7]: inactive | Potency [11]: inactive | Potency [8]: inactive | Potency [9]: inactive | Potency [10]: inactive

From PubChem BioAssay (NCATS)
